Screening results from PubChem BioAssay.
HT1080 IDH1KD tx: kills HT-1080 cells with IDH1 knockdown. HT-1080 IDH1 knockdown viability, ATP luminescence, 48 h. Potency, µM (doses to about 46.1 µM), actives largely listed as cytotoxic. actives 2% (n = 360,000). AID 686971
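HT-1080-IDH1KD cells (IDH1 knocked down), 750/well in RPMI with 5% FBS, treated with compound 48 h at 37 degrees C. Viability by CellTiter-Glo luminescence, normalised to DMSO and no-cell wells; concentration-response curves classed.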
IL1B secr inh: blocks inflammasome-driven IL-1 beta release; actives 4.7% (n = 360,000); AID 743279; THP-1 LPS/ATP IL-1B secretion, AlphaLISA, 16 h; active compounds read low; activity change, % at 57.5 µM; in the data active means activity change below about -50%; inconclusive means mostly about -30% to -49%
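Secreted IL-1B measured by AlphaLISA bead assay after 16 h compound exposure of THP-1 cells; compounds (final up to 57.5 uM) added 1 h before LPS (250 ng/mL) and ATP (1.25 mM) stimulation; lower signal means less secretion.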
TDP1 cell noCPT: qHTS for Inhibitors of human tyrosyl-DNA phosphodiesterase 1 (TDP1): qHTS in cells in absence of CPT; actives 15% (n = 420,000); DT40 Tdp1-/- hTDP1 cells, no CPT, ATP luminescence, 48 h; AID 686978, 2013; Potency, µM (titrated, usually from 46.2 µM), usual class: inhibitors; further: nearly all actives have a fitted effect of over 55% in size
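A cellular qHTS used chicken DT40 cells lacking endogenous Tdp1 but carrying stably transfected human TDP1. Compounds were applied without camptothecin, and cell growth kinetics were judged by ATP-dependent luminescence after ≥48 hr.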
DT40 TDP1 CPT: growth inhibition of DT40 Tdp1-/-;hTDP1 cells with camptothecin (screen for TDP1 inhibitors) | chicken DT40 Tdp1-/-;hTDP1 cells + 20 nM CPT, ATP luminescence, 48 h | Potency, µM (top dose mostly 46.2 µM), hits mostly inhibitors | actives 12% (n = 420,000) | AID 686979; further: nearly all actives have a fitted effect of over 55% in size
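Chicken DT40 Tdp1-/- cells stably complemented with human TDP1 were seeded at 400 cells/well in medium containing 20 nM camptothecin, exposed to pin-transferred compounds, and grown at 37 °C for at least 48 hr. Viability was read as ATP luminescence.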
HT1080-NT tox: kills 2HG-producing HT-1080-NT fibrosarcoma cells; HT-1080-NT fibrosarcoma viability, CellTiter-Glo ATP luminescence, 48 h; Potency, µM (titrated, usually from 46.1 µM), actives largely listed as cytotoxic; actives 1.6% (n = 360,000); AID 686970;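 further: NT is the 2HG producing partner of a matched IDH1 knockdown line; nearly all actives have a fitted effect of over 55% in size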
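Viability of the 2HG-overproducing fibrosarcoma line after 48 hours of compound exposure at 37 degrees C was determined by luminescence with CellTiter-Glo, and concentration-effect curves were then fitted and categorized.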
ELG1 DNA repair: ELG1-dependent DNA repair inhibition | HEK293T ELG1-luciferase reporter, luminescence, 16 h; DNA damage induced by 5-fluorouridine | Potency, µM (series often up to 46.1 µM), hits mostly inhibitors | actives 2.3% (n = 330,000); further: nearly all actives have a fitted effect of over 55% in size
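In this reporter screen, reduction of luminescence relative to DMSO vehicle indicated activity. Compounds and 5-fluorouridine were added together to 2,000 cells per well, incubated for 16 hr at 37 °C, then developed with ONE-Glo.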
Numbers stand for hits; – = inactive; ? = inconclusive; · = not tested or not shown; [ ] = another dose, or the depositor's remark. Sampled rows, rich in hits. Any-hit rate of the full collection: about 19%. Unless noted, the call rests on the fitted dose curve; in most records, active means well fitted curve in the direction sought with a large enough effect; inconclusive means small, poorly fitted or top-dose-only effect, or another doubt; inactive means no such curve, though single readings can be large; an effect the other way counts as inactive or inconclusive.

SMILES	HT1080 IDH1KD tx	IL1B secr inh	TDP1 cell noCPT	DT40 TDP1 CPT	HT1080-NT tox	ELG1 DNA repair
CC(C)Nc1nnc(SCC(=O)c2c(N)n(Cc3ccccc3)c(=O)n(C)c2=O)s1	–	–	–	?	–	18µM
Oc1ccc(Br)cc1/C=N/Nc1ncc(-c2ccccc2)cn1	–	–	8.2µM	6.5µM	–	–
O=c1[nH]c2cc3c(cc2cc1CN(CCCO)Cc1nnnn1Cc1ccc(F)cc1)OCO3	–	–	11.6µM	?	–	?
Cc1ccc(C(=O)Oc2cc(N)n(S(=O)(=O)c3ccc(C)cc3)n2)cc1	–	–	–	–	–	–
CC#CC(=O)N1CCCC(Cc2cccc(OC)c2)(C(=O)OCC)C1 (stereo not given)	–	–	–	–	–	?
CCCCN(C(=O)CSCc1c(C)noc1C)c1c(N)n(CCCC)c(=O)[nH]c1=O	–	–	–	–	–	–
O=C(Nc1cccc(Cl)c1N1CCOCC1)c1ccc([N+](=O)[O-])o1	–	–	?	?	–	–
CNC(=O)[C@H](C)[C@@H]1C[C@@]1(C)[C@@H](NC(=O)OCc1ccccc1)c1ccccc1	–	–	–	?	–	–
Cc1c(CNC(=O)C2CC2)c(-n2cccc2)n(Cc2ccccc2)c1C	–	–	?	–	–	–
N=c1n(Cc2ccccc2)c2ccccc2n1CC(O)c1ccco1 (stereo not given)	–	–	23µM	21µM	–	?
Cc1ccc(C(=O)NCN2CCN(c3ccccc3)CC2)cc1	–	–	–	–	–	–
COc1cc(OC)cc(C(=O)NNC(=O)C2CCC2)c1	–	–	–	–	–	·
COCCN1Cc2cccc(C(=O)Nc3ccc(C)cc3C)c2C1=O	·	·	–	–	·	·
CCc1nn2c(=O)cc(COC(=O)c3cccc(NC(=O)COc4ccccc4F)c3)nc2s1	·	·	?	18µM	·	·
COc1ccc(-n2c(C)cc(C(=O)COC(=O)Cn3cnc4ccccc43)c2C)cc1	?	–	18µM	16µM	–	–
Cc1cc(C)c2sc(N)nc2c1	–	–	–	–	–	–
CC(=O)n1c2ccccc2c2ccccc21	–	–	–	–	–	–
Cn1c(CCc2nc3ccccc3[nH]2)nnc1SCC#N	–	–	–	–	–	20.6µM
CC1Cn2cc(C(=O)Nc3cccc(C(F)(F)F)c3)c(=O)c3c(Cl)ccc(c32)O1 (stereo not given)	·	·	–	–	·	·
COC(=O)[C@]12CCCCC=C1N(Cc1ccc(Cl)cc1Cl)C(=O)[C@H](CC(=O)NCc1ccc(C)o1)C2	?	–	16µM	?	?	·
COC(=O)c1c(C)n(-c2ccccc2)c2ccc(O)cc12	?	–	?	?	11µM	?
Cn1cc(C2NC(=O)c3ccccc3N2)c2ccccc21 (stereo not given)	8.2µM	–	1.6µM	1.2µM	4.6µM	·
C=C1[C@H](C)CN(S(=O)(=O)C(C)(C)C)[C@H]1CCO	–	–	–	–	–	·
CN(CCc1ccccc1)C(=O)c1ccc(NC(=O)Cc2ccc(NC(=O)C3CCCN(C(=O)C4CCCCC4)C3)cc2)cc1 (stereo not given)	–	–	?	?	–	·
O=S(=O)(c1cccc(Cl)c1)c1nnn2c1nc(NCc1ccc3c(c1)OCO3)c1sccc12	·	·	23µM	?	·	·
SMILES	HT1080 IDH1KD tx	IL1B secr inh	TDP1 cell noCPT	DT40 TDP1 CPT	HT1080-NT tox	ELG1 DNA repair
COc1cccc(CNC(=O)C2CCN(Cc3cc4ccccc4n3Cc3ccc(C)cc3)CC2)c1	·	·	21µM	?	·	·
CC1(C)CC2C1CCC1(C)OC2(C)CCC1O (stereo not given)	·	·	–	–	·	·
COc1ccc(-c2nnc(SCCOc3ccccc3C)o2)cc1OC	·	·	18.4µM	?	·	·
Cc1ccc(NC(=O)N2CCCC(c3nc(-c4ccc(F)cc4)no3)C2)cc1 (stereo not given)	–	–	?	23µM	–	–
Cc1cc(C)cc(OCC(=O)Nc2ccccc2N2CCCCC2)c1	–	–	?	?	–	–
O=[N+]([O-])c1nn(-c2ccccc2)n(O)c1=NCc1ccc2c(c1)OCO2	–[9.24 µM]	–	?	?	–	?
O=C(OCc1cc(=O)n2nc(-c3cccs3)sc2n1)c1ccc(Cl)cc1	·	·	–	–	·	·
c1ccc2c(c1)OCC(c1csc3ncnc(N4CCOCC4)c13)O2 (stereo not given)	–	–	?	?	–	?
CN(CC(=O)N1CCc2ccccc21)S(=O)(=O)c1ccc(Cl)cc1	–	–	–	–	–	–
O=C1CNC(=S)N1Cc1ccc(F)cc1	–	–	–	–	–	–
O=c1cc(CN2CCN(c3ccccc3F)CC2)c2c(ccc3ccccc32)o1	–	–	18µM	16µM	–	·
COc1ccc(NC(=O)c2cc(-c3ccccn3)nc3ccccc23)cc1S(=O)(=O)N(C)C	–	–	9.2µM	?	–	?
CCOC(=O)C1CCN(C(=O)c2cc3c(C)cc(C)cc3[nH]2)CC1	–	–	?	–	?	–
CCOC(=O)c1oc2ccc(S(=O)(=O)Nc3ccc4c(c3)n(C)c(=O)n4C)cc2c1C	–	?	21µM	?	–	–
COc1cc(-c2cc(C)c3cccc(OC)c3n2)cc2c1OCCN(C(=O)Cn1nc(C)cc1C)C2	·	·	–	–[9.04 µM]	·	·
O=c1c(S(=O)(=O)c2ccc(Cl)cc2)cn(Cc2ccccc2)c2ccc(F)cc12	?	–	?	?	–	–
Cc1ccccc1NC(=O)c1ccc2c(c1)c(C)c(C)n2Cc1ccccc1	·	·	4.1µM	7.3µM	·	·
O=C(CN1CCN(CC(=O)Nc2ccccc2Cl)CC1)Nc1ccc(F)c(F)c1	–	–	23.1µM	?	–	?
COc1ccc(-c2nc(CN3CCC(C(=O)NCCCOC(C)C)CC3)c(C)o2)cc1OC	·	·	–	–	·	·
C[C@H]1COC(=O)[C@H](NC(=O)OCC2c3ccccc3-c3ccccc32)C/C=C\C[C@H](CC(=O)N(CCO)Cc2ccccc2)C(=O)N1	–	–	9.2µM	9.2µM	–	26µM
COc1ccc(-c2c(-c3cc(OC)c(OC)c(OC)c3)noc2C)cn1	1.46µM	–	0.581µM	0.581µM	?	–
CCOc1cccc(C(=O)N(Cc2ccc(C(C)C)cc2)C2CCS(=O)(=O)C2)c1 (stereo not given)	·	·	?	21µM	·	·
CCOC(=O)C1=CN(Cc2cccc(-c3cccnc3)c2)S(=O)(=O)N(CC)C1C (stereo not given)	–	–	?	?	–	?
O=C(COC(=O)CC1c2ccccc2CCN1S(=O)(=O)c1ccc(F)cc1)Nc1ccccc1 (stereo not given)	–	–	?	?	–	?
